The entries come from a sample that favours hits as a whole.
CD40 NFkB inh: CD40 pathway inhibition in BL2 cells | BL2 NF-kB luciferase reporter, CD40L-induced, 4 h | inhibition, % at 10 µM | 83,000 compounds, 0.94% hits;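 active means mean inhibition of at least 50% with a set share of replicates also reaching that level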;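 further: 0% = neutral control wells and 100% = IKK inhibitor VII at 50 µM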
Numbers without * were called inactive; [ ] = remark or other dose.

SMILES	CD40 NFkB inh
CN1CCN(C(=O)C[C@@H]2CC[C@@H]3[C@H](COC[C@H](O)CN3C(=O)Nc3ccc4c(c3)OCO4)O2)CC1	-37.3[25 µM]
CCOC(=O)c1ccc(NS(C)(=O)=O)cc1	-3.4
CC(C)NC(=O)N(C)C[C@H]1Oc2ccccc2CC(=O)N(C)C[C@@H]1C	10.7
C[C@H](NC(=O)N(C)C[C@@H]1OCc2ccccc2-c2c(n(C)c3ccccc23)C(=O)N([C@@H](C)CO)C[C@@H]1C)c1ccccc1	5.9
COc1cc2c(cc1OC)C1Cc3ccc(OC)c(OC)c3CN1CC2 (centres undefined)	-14.6[25 µM]
O=C(Cc1ccncc1)Nc1ccc2c(c1)[C@@H]1C[C@H](CC(=O)NC3CCCC3)O[C@@H](CO)[C@@H]1O2	8.8
Nc1ccc(-c2cccc3c(=O)cc(N4CCOCC4)oc23)cc1	57.5*[25 µM]
COCCCNc1ccn2nc(-c3ccccc3)cc2n1	59.9*
Cc1cc(C(=O)Nc2cc(S(C)(=O)=O)ccc2Cl)no1	0.2
CC(=O)N(C)c1ccc(NC(=S)Nc2ccc(C(C)C)cc2)cc1	-13.7
CCc1cccc2sc(N(CCCN3CCOCC3)C(=O)CS(=O)(=O)c3ccccc3)nc12	-1.0
CN(C)C(=O)c1ccc(-c2ccccc2[C@@H]2[C@@H](C#N)N(C(=O)C3CCC3)[C@H]2CO)cc1	-6.6[25 µM]
Cc1ccc(N2C(=O)c3cccc4c([N+](=O)[O-])ccc(c34)C2=O)c2cccnc12	2.0
Cc1ccccc1C(=O)Nc1c(C(=O)N(CCN(C)C)Cc2ccco2)oc2ccccc12	18.0
COc1ccc2c3c(n(C)c2c1)[C@H](CO)N(C(=O)Nc1ccc(F)cc1)CC31CCN(C(=O)Nc2c(C)noc2C)CC1	19.4[25 µM]
C[C@H]1COCn2nncc2CC[C@@H](Cc2ccc(-c3ccccc3)cc2)C(=O)N1	5.3[25 µM]
O=C1NNC(=O)C1c1ccccc1	6.6
CO[C@H]1CN(C)C(=O)c2ccc(NS(C)(=O)=O)cc2OC[C@H](C)N(C(=O)C2CCCC2)C[C@H]1C	-15.1
C[C@H](CO)N1C[C@H](C)[C@H](CN(C)CC2CCCCC2)Oc2ccc(NC(=O)Nc3ccc(C(F)(F)F)cc3)cc2C1=O	69.0*
COc1ccc(CN(CCC(c2ccc(F)cc2)C2CCOC(C)(C)C2)C(=O)c2ccco2)cc1 (centres undefined)	37.3*
Cc1cccc(S(=O)(=O)N(C)C[C@@H]2OCc3ccccc3-c3c(n(C)c4ccccc34)C(=O)N([C@@H](C)CO)C[C@@H]2C)c1	12.8
O=C(C[C@H]1CC[C@@H](NS(=O)(=O)c2ccccc2F)[C@H](CO)O1)NCCCN1CCOCC1	-0.2[25 µM]
CC(=O)Nc1cccc2c1O[C@H](CN(C)S(C)(=O)=O)[C@H](C)CN(C)C2=O	6.8
O=S1(=O)N=C(SCCO)c2ccccc21	-10.9
O=C(Nc1ccccn1)c1ccc2c(c1)OCCO2	-1.9
SMILES	CD40 NFkB inh
C[C@@H]1CN(C)C(=O)c2ccccc2O[C@@H]1CN(C)S(C)(=O)=O	-1.2
C[C@H](CO)N1C[C@H](C)[C@@H](CN(C)Cc2ccc(-c3ccccc3)cc2)OCc2ccccc2-c2c(n(C)c3ccccc23)C1=O	0.1
CCC(=O)N1C[C@@H]2[C@H](c3ccccc31)[C@H](CO)N2CC1CCCC1	8.1[25 µM]
CO[C@@H](CN(C)C(=O)C1CCOCC1)[C@H](C)CN([C@H](C)CO)S(=O)(=O)c1ccccc1	-2.5[25 µM]
CCOc1ccc2c(ccc(/C=C/c3cc(C)c4cccnc4c3O)[n+]2C)c1	78.6*
N#C[C@H]1[C@H](c2ccc(-c3cccc(F)c3)cc2)[C@H](CO)N1C(=O)NC1CCCC1	52.0*[25 µM]
CN1C(=O)c2cc(NC(=O)C3CCCC3)ccc2OC[C@H]2O[C@H](CC(=O)NCCc3ccncc3)CC[C@@H]21	-2.6
Cc1ccc(C)c([N+](=O)[O-])c1	11.8
Fc1ccccc1/C=C1\CCCC2=C1Nc1nnnn1C2c1ccccc1F (centres undefined)	74.8*
COc1ccc(CN(C)C[C@H]2Oc3ccc(NS(=O)(=O)c4ccc(Cl)cc4)cc3CC(=O)N([C@@H](C)CO)C[C@@H]2C)cc1	13.1
COc1ccc(S(=O)(=O)N(C)C[C@@H]2OCc3ccccc3-c3ccccc3C(=O)N([C@@H](C)CO)C[C@H]2C)cc1	-3.3
COc1ccc(C#Cc2ccc([C@@H]3[C@H](CO)N4CCCCN(C(=O)Nc5cccc(F)c5)C[C@@H]34)cc2)cc1	67.8*[25 µM]
C[C@@H]1CN([C@@H](C)CO)C(=O)c2cc(N(C)C)ccc2O[C@@H]1CN(C)C(=O)Nc1cccc2ccccc12	-4.2[25 µM]
CCCC#Cc1ccc([C@H]2[C@@H](CO)N(S(=O)(=O)c3cccc(F)c3)[C@H]2C#N)cc1	-1.3[25 µM]
C[C@@H]1CN([C@H](C)CO)C(=O)c2ccccc2-c2ccccc2CO[C@H]1CN(C)S(=O)(=O)c1cn(C)cn1	-8.1[25 µM]
COc1ccc(CN2[C@H](CO)[C@H]3c4ccccc4N(C(=O)NC(C)C)C[C@H]32)cc1	3.9[25 µM]
COC(=O)c1ccc(N)cc1O	25.5
O=C(C1CC1)N1C[C@H]2[C@@H](c3ccccc31)[C@H](CO)N2C(=O)Cc1ccccn1	17.6
CCCNC(=O)NC[C@@H]1[C@H](c2ccc(C3=CCCC3)cc2)[C@H](CO)N1C(C)=O	0.3
COc1cc(/C=N/n2cnnc2)ccc1OC(=O)c1ccncc1	65.0*
CC(C)NC(=O)Nc1ccc2c(c1)C(=O)N(C)C[C@H](C)[C@H](CN(C)S(C)(=O)=O)O2	5.3
CCS(=O)(=O)N1CC2(C1)[C@@H](c1ccccc1)[C@@H](CO)N2Cc1ccccn1	-2.7[25 µM]
CC(C)Sc1nc2c(c(=O)n(C)c(=O)n2C)n1C	10.6
CCOC(=O)c1c(-c2ccc(C)o2)csc1NC(=O)CN1CCCCC1	62.6*
CC1Cc2ccccc2N1c1ncnc(N)c1[N+](=O)[O-] (centres undefined)	54.1*
SMILES	CD40 NFkB inh
O=C(CN1CCOCC1)NC[C@@H]1N[C@@H](CO)[C@H]1c1ccc(-c2ccccc2)cc1	0.7[25 µM]
Oc1ccc2ccccc2c1CNc1ccccc1	-4.4
O=C(C[C@H]1C=C[C@H](NS(=O)(=O)c2ccccc2)[C@H](CO)O1)NCCN1CCCCC1	0.7[25 µM]
O=C(C[C@H]1C[C@H]2c3cc(NC(=O)Nc4ccc(F)cc4)ccc3O[C@H]2[C@H](CO)O1)NC1CCCC1	7.4
O=C(C[C@H]1C[C@H]2c3cc(NC(=O)c4ccc5c(c4)OCO5)ccc3O[C@H]2[C@@H](CO)O1)NC1CCCC1	-2.6
NC(=O)C(CCCCN1CCCCC1)(c1ccccc1)c1ccccc1	2.3
C[C@@H]1CN(C)C(=O)c2cccc(N(C)C)c2O[C@@H]1CN(C)S(C)(=O)=O	-7.3
c1ccc(CCc2ccccc2-c2nc(-c3ccccn3)no2)cc1	10.8
O=C(Nc1ccccc1)N1CC(=O)N2[C@H](CO)[C@H](c3ccc(C#CC4CCCCC4)cc3)[C@H]2C1	9.3[25 µM]
Clc1ccccc1/C=C/c1nc(-c2ccccn2)no1	95.6*
CCC(=O)N1CCCCN2[C@H](CO)[C@H](c3ccc(/C=C/c4ccccc4)cc3)[C@@H]2C1	9.6[25 µM]
C[C@H]1CN(C)C(=O)Cc2cc(NS(C)(=O)=O)ccc2O[C@H]1CN(C)S(C)(=O)=O	-0.1
